About 83,000 compounds went through this panel and 20% of them were active in at least one assay; those are over-represented in the sample as a whole.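 The test compound was applied at a single concentration to cells in 96-well plates for 48 hours, and percent growth was recorded.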 Active and inactive are the calls of the source. Rule for the calls: active = growth percent below 10; inactive = the rest.
system: COLO 205 colon; test: NCI-60 one-dose screen, 48 h (100 = growth as untreated, 0 = no growth, -100 = all killed); conditions: 10 µM

Row | Compound | growth
1 | Clc1ccc(Nc2ccnc(NCCCNc3ccnc4cc(Cl)ccc34)n2)cc1 | -91.1% (active)
2 | Oc1[nH]c2cc(Cl)ccc2c1/C=c1/ccc2c(c1)N=C(c1cc(F)cc(F)c1)N=2 | -0.0984% (active)
3 | CSc1nn(-c2ccccc2)c2ncnc(Oc3ccccc3)c12 | 118% (inactive)
4 | Cc1cc2c(C)c3cc(C)c(N)cc3nc2cc1N | 1.41% (active)
5 | CCOC(=O)C1(CC(C)C)CCOC1=O (stereo not drawn) | 115% (inactive)
6 | COc1ccc(Nc2cc(C)nc(NCCCNc3ccnc4cc(Cl)ccc34)n2)cc1 | -96.3% (active)
7 | CCCCCCCCCCCCCCCC(=O)OC1[C@@H](OC(=O)CCCCCCCCCCCCCCC)[C@@H](C(=O)N[C@@H](CCCCN)C(=O)OC)O[C@H]1n1cnc2c(=O)[nH]c(NC(=O)C(C)C)nc21 (stereo partly drawn) | 101% (inactive)
8 | COc1cc(Nc2ccnc(NCCNc3ccnc4cc(Cl)ccc34)n2)cc(OC)c1 | 2.21% (active)
9 | Cc1cc(Nc2ccc(Cl)cc2)nc(NCCCNc2ccnc3cc(Cl)ccc23)n1 | -91.1% (active)
10 | COc1cc2cc3c(nc2cc1OC)CCN3Cc1ccc(NC(=O)Nc2cc(C(F)(F)F)cc(C(F)(F)F)c2)cc1 | 90% (inactive)
11 | CC(C)=CCc1cc(O)cc2c1OC(C=C(C)C)C1=C2C(=O)C2=C(NCCS2(=O)=O)C1=O (stereo not drawn) | -61.3% (active)
12 | CC(C)=CCc1cc(O)cc2c1OC(C=C(C)C)C1=C2C(=O)C2=C(C1=O)S(=O)(=O)CCN2 (stereo not drawn) | 43.4% (inactive)
13 | COc1ccc(Nc2ccnc(NCCNc3ccnc4cc(Cl)ccc34)n2)cc1 | 38.8% (inactive)
14 | Cc1cc(Cl)nc(N(CCCNc2ccnc3cc(Cl)ccc23)Cc2cccs2)n1 | -73.3% (active)
15 | COc1cc(Cl)cc(-c2nn(-c3cccc(NC(=O)Nc4cc(C(F)(F)F)cc(C(F)(F)F)c4)c3)cc2-c2ccncc2)c1 | -64% (active)
16 | CN(C)CCNC(=O)c1cccn2c(=O)c3cc4ccccc4cc3nc12 | -15.2% (active)
17 | CC12O[C@H](C[C@@H](O)[C@H]1O)n1c3ccccc3c3c4c(c5c6ccccc6n2c5c31)C(=O)N(CCCN)C4=O | 12.9% (inactive)
18 | CCCCCCCC(C)NCCO (stereo not drawn) | 107% (inactive)
19 | Cc1cc(N(CCCNc2ccnc3cc(Cl)ccc23)Cc2ccc3c(c2)OCO3)nc(N2CCOCC2)n1 | -54% (active)
20 | COc1cc(-c2nnc(-c3c(-c4ccc(F)cc4)nc4ccccn34)o2)cc(OC)c1OC | 107% (inactive)

Row | Compound | growth
21 | COc1ccc2c(c1)/C(=C\c1c[nH]c3ccc(OC)cc13)C(=O)N2 | 36.7% (inactive)
22 | NC(=O)CC1(c2ccccc2)CCCCC1 | 103% (inactive)
23 | COc1ccc(-c2nc3sccn3c2-c2nc3c([nH]2)C(=O)c2ccccc2C3=O)cc1 | 102% (inactive)
24 | Fc1ccc(-c2nnc(-c3c(-c4ccc(F)cc4)nc4ccccn34)o2)cc1 | 79.5% (inactive)
25 | CCN1CCCC1CNC(=O)c1ncc(-c2ccc(C(F)(F)F)cc2)c(NC2CCCCCC2)n1 (stereo not drawn) | 42.7% (inactive)
26 | Cc1ccc(Nc2cc(C)nc(NCCCNc3ccnc4cc(Cl)ccc34)n2)cc1 | -88.2% (active)
27 | Cn1c([N+](=O)[O-])cnc1/C=C1\Oc2ccccc2C1=O | -64.6% (active)
28 | CC12O[C@H](C[C@@H](OC(=O)c3ccccc3)[C@H]1O)n1c3ccccc3c3c4c(c5c6ccccc6n2c5c31)C(=O)NC4=O | 46.8% (inactive)
29 | COc1ccc(-c2nc3ncccn3c2-c2nnc(-c3ccc(F)cc3)o2)cc1 | 113% (inactive)
30 | Nc1ccc2c(c1)C1(CCC2)NC(=O)NC1=O (stereo not drawn) | 105% (inactive)
31 | COc1cc(OC)cc(-c2cncn2-c2ccc(-c3nc4cc(OC)cc(OC)c4s3)cc2)c1 | 79.5% (inactive)
32 | Clc1ccc2c(NCCCNc3nccc(Nc4ccc(Br)cc4)n3)ccnc2c1 | -84.3% (active)
33 | O=C(Nc1cccc(Br)c1)c1cc(=O)[nH]c2ccccc12 | 85.1% (inactive)
34 | COc1cc(Nc2ccnc(NCCCNc3ccnc4cc(Cl)ccc34)n2)cc(OC)c1 | -92.2% (active)
35 | CN1CCC(CNc2cc(C3(C(=O)Nc4cc(C(=O)Nc5ccc(Cl)c(C(F)(F)F)c5)ccc4F)CC3)ncn2)CC1 | -67.3% (active)
36 | N#Cc1c(C#N)c(SSc2c(C#N)c(C#N)c(N)n2-c2ccccc2)n(-c2ccccc2)c1N | 97.4% (inactive)
37 | Clc1ccc(Nc2ccnc(NCCNc3ccnc4cc(Cl)ccc34)n2)cc1 | -91% (active)
38 | Cc1cc(N(CCCNc2ccnc3cc(Cl)ccc23)Cc2ccc3c(c2)OCO3)nc(N2CCCCC2)n1 | -78.7% (active)
39 | CCCCN(CCCC)c1cc(C(=O)CCCCCN)c2ccccc2n1 | 17.4% (inactive)

system: DU-145 prostate; test: as above; conditions: 10 µM

Row | Compound | growth
40 | Clc1ccc(Nc2ccnc(NCCCNc3ccnc4cc(Cl)ccc34)n2)cc1 | 9.74% (active)
41 | Oc1[nH]c2cc(Cl)ccc2c1/C=c1/ccc2c(c1)N=C(c1cc(F)cc(F)c1)N=2 | -8.59% (active)
42 | CSc1nn(-c2ccccc2)c2ncnc(Oc3ccccc3)c12 | 101% (inactive)
43 | Cc1cc2c(C)c3cc(C)c(N)cc3nc2cc1N | 10.6% (inactive)
44 | CCOC(=O)C1(CC(C)C)CCOC1=O (stereo not drawn) | 105% (inactive)
45 | COc1ccc(Nc2cc(C)nc(NCCCNc3ccnc4cc(Cl)ccc34)n2)cc1 | 28% (inactive)
46 | CCCCCCCCCCCCCCCC(=O)OC1[C@@H](OC(=O)CCCCCCCCCCCCCCC)[C@@H](C(=O)N[C@@H](CCCCN)C(=O)OC)O[C@H]1n1cnc2c(=O)[nH]c(NC(=O)C(C)C)nc21 (stereo partly drawn) | 107% (inactive)
47 | COc1cc(Nc2ccnc(NCCNc3ccnc4cc(Cl)ccc34)n2)cc(OC)c1 | 63.9% (inactive)
48 | Cc1cc(Nc2ccc(Cl)cc2)nc(NCCCNc2ccnc3cc(Cl)ccc23)n1 | 1.28% (active)
49 | COc1cc2cc3c(nc2cc1OC)CCN3Cc1ccc(NC(=O)Nc2cc(C(F)(F)F)cc(C(F)(F)F)c2)cc1 | 94.7% (inactive)
50 | CC(C)=CCc1cc(O)cc2c1OC(C=C(C)C)C1=C2C(=O)C2=C(NCCS2(=O)=O)C1=O (stereo not drawn) | -95.3% (active)
51 | CC(C)=CCc1cc(O)cc2c1OC(C=C(C)C)C1=C2C(=O)C2=C(C1=O)S(=O)(=O)CCN2 (stereo not drawn) | 56.4% (inactive)
52 | COc1ccc(Nc2ccnc(NCCNc3ccnc4cc(Cl)ccc34)n2)cc1 | 61.4% (inactive)
53 | Cc1cc(Cl)nc(N(CCCNc2ccnc3cc(Cl)ccc23)Cc2cccs2)n1 | 30.7% (inactive)
54 | COc1cc(Cl)cc(-c2nn(-c3cccc(NC(=O)Nc4cc(C(F)(F)F)cc(C(F)(F)F)c4)c3)cc2-c2ccncc2)c1 | 13.1% (inactive)
55 | CN(C)CCNC(=O)c1cccn2c(=O)c3cc4ccccc4cc3nc12 | -3.1% (active)
56 | CC12O[C@H](C[C@@H](O)[C@H]1O)n1c3ccccc3c3c4c(c5c6ccccc6n2c5c31)C(=O)N(CCCN)C4=O | 60.8% (inactive)
57 | CCCCCCCC(C)NCCO (stereo not drawn) | 106% (inactive)
58 | Cc1cc(N(CCCNc2ccnc3cc(Cl)ccc23)Cc2ccc3c(c2)OCO3)nc(N2CCOCC2)n1 | 38% (inactive)
59 | COc1cc(-c2nnc(-c3c(-c4ccc(F)cc4)nc4ccccn34)o2)cc(OC)c1OC | 77% (inactive)

Row | Compound | growth
60 | COc1ccc2c(c1)/C(=C\c1c[nH]c3ccc(OC)cc13)C(=O)N2 | 63.1% (inactive)
61 | NC(=O)CC1(c2ccccc2)CCCCC1 | 107% (inactive)
62 | COc1ccc(-c2nc3sccn3c2-c2nc3c([nH]2)C(=O)c2ccccc2C3=O)cc1 | 104% (inactive)
63 | Fc1ccc(-c2nnc(-c3c(-c4ccc(F)cc4)nc4ccccn34)o2)cc1 | 92.1% (inactive)
64 | CCN1CCCC1CNC(=O)c1ncc(-c2ccc(C(F)(F)F)cc2)c(NC2CCCCCC2)n1 (stereo not drawn) | 83.2% (inactive)
65 | Cc1ccc(Nc2cc(C)nc(NCCCNc3ccnc4cc(Cl)ccc34)n2)cc1 | -17.8% (active)
66 | Cn1c([N+](=O)[O-])cnc1/C=C1\Oc2ccccc2C1=O | -8.91% (active)
67 | CC12O[C@H](C[C@@H](OC(=O)c3ccccc3)[C@H]1O)n1c3ccccc3c3c4c(c5c6ccccc6n2c5c31)C(=O)NC4=O | 58.2% (inactive)
68 | COc1ccc(-c2nc3ncccn3c2-c2nnc(-c3ccc(F)cc3)o2)cc1 | 106% (inactive)
69 | Nc1ccc2c(c1)C1(CCC2)NC(=O)NC1=O (stereo not drawn) | 114% (inactive)
70 | COc1cc(OC)cc(-c2cncn2-c2ccc(-c3nc4cc(OC)cc(OC)c4s3)cc2)c1 | 78.1% (inactive)
71 | Clc1ccc2c(NCCCNc3nccc(Nc4ccc(Br)cc4)n3)ccnc2c1 | 9.83% (active)
72 | O=C(Nc1cccc(Br)c1)c1cc(=O)[nH]c2ccccc12 | 110% (inactive)
73 | COc1cc(Nc2ccnc(NCCCNc3ccnc4cc(Cl)ccc34)n2)cc(OC)c1 | 34.3% (inactive)
74 | CN1CCC(CNc2cc(C3(C(=O)Nc4cc(C(=O)Nc5ccc(Cl)c(C(F)(F)F)c5)ccc4F)CC3)ncn2)CC1 | 40.5% (inactive)
75 | N#Cc1c(C#N)c(SSc2c(C#N)c(C#N)c(N)n2-c2ccccc2)n(-c2ccccc2)c1N | 115% (inactive)
76 | Clc1ccc(Nc2ccnc(NCCNc3ccnc4cc(Cl)ccc34)n2)cc1 | 36% (inactive)
77 | Cc1cc(N(CCCNc2ccnc3cc(Cl)ccc23)Cc2ccc3c(c2)OCO3)nc(N2CCCCC2)n1 | 11.1% (inactive)
78 | CCCCN(CCCC)c1cc(C(=O)CCCCCN)c2ccccc2n1 | -81.1% (active)

Source: PubChem BioAssay (NCI)
